For part of these data: Entries with a potency or affinity are not part of this list.
Legend:
Design in all cases: scale not given: direction of the effect not stated beside the values
[1] = molecular target: Protein translocase subunit SecA (Escherichia coli (strain K12)) (UniProt P10408); assay: Assay to Identify E. coli SecA ATPase Inhibitors; type: functional; conditions: 30 µM
[2] = molecular target: T1, Ubiquitin-activating enzyme e1, putative (Leishmania donovani (strain BPK282A1)) (UniProt E9BSI1); assay: Leishmania donovani Ubiquitin Activating Enzyme (LdE1); type: functional; conditions: 30 µM
T1 sequence (whole entry): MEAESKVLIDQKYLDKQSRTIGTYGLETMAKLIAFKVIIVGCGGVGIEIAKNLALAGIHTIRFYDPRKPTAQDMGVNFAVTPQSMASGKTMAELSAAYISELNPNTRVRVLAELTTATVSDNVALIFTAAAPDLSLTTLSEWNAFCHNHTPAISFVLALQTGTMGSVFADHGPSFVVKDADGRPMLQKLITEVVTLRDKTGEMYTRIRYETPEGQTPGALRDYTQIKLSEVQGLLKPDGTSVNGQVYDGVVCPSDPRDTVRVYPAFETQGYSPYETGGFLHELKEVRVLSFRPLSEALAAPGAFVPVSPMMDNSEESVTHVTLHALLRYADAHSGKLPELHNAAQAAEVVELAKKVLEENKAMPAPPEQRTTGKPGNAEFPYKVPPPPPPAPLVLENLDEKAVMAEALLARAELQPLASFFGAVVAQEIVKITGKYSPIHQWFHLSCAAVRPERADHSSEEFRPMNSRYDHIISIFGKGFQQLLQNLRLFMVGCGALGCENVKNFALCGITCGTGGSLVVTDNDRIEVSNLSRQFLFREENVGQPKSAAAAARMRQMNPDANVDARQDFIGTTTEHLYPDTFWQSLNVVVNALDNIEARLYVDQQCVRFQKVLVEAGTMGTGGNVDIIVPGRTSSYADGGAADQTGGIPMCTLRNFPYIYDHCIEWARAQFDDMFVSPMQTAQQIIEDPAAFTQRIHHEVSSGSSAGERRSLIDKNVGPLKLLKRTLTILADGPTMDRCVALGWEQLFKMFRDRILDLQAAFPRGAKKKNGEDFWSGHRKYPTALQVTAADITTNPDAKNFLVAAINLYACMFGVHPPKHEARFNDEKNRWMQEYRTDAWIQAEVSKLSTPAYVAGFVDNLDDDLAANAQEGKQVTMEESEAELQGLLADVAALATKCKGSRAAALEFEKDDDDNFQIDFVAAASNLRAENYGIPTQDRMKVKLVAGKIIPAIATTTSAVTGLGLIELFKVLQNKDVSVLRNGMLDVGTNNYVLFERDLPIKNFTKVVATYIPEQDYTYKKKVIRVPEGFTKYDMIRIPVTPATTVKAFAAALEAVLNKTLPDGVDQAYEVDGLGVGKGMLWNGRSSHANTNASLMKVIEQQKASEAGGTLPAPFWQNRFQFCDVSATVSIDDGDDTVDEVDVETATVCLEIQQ

[3] = molecular target: AMP-activated protein kinase, AMPK (Homo sapiens) (UniProt P54646+O43741+P54619+Q9UGJ0+Q9Y478+Q13131+Q9UGI9); assay: AMP-dependent Kinase enzyme assay. An in vitro enzyme assay that detects ADP turnover that is directly proportional to AMPK activity. This uses naive AMPK that is activated during the assay with MK-8722; type: functional; conditions: 30 µM
[4] = molecular target: Sialic acid-binding Ig-like lectin 9 (Homo sapiens) (UniProt Q9Y336); assay: Hs-Siglec9 ALPHAscreen SOP 20170721; conditions: 10 µM
Sialic acid-binding Ig-like lectin 9 (Homo sapiens), sequence (Q9Y336 whole entry): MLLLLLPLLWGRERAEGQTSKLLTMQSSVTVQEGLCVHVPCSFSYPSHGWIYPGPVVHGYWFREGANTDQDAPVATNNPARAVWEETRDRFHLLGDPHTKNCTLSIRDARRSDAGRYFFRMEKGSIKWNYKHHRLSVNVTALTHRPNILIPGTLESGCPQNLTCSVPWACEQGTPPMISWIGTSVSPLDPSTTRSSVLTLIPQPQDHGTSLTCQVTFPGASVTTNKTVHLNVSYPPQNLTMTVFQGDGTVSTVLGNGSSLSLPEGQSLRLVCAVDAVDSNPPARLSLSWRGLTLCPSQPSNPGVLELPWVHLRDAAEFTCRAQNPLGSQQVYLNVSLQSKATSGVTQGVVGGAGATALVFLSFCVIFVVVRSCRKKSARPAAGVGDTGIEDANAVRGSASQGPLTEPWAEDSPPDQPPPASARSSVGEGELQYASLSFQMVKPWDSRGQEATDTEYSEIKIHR

Trypanosoma cruzi = assay: Trypanosoma cruzi phosphomannomutase and mannose-1-phosphate guanylyltransferase assay; type: functional; conditions: 10 µM
[5] = molecular target: T2, Arginase-2, mitochondrial (Homo sapiens) (UniProt P78540); assay: in vitro enzyme assay to detect the production of urea directly proportional to the activity of Arginase II; type: functional; conditions: 33.3 µM; note: in the data most compounds retested in dose-response had high values
T2 sequence (whole entry): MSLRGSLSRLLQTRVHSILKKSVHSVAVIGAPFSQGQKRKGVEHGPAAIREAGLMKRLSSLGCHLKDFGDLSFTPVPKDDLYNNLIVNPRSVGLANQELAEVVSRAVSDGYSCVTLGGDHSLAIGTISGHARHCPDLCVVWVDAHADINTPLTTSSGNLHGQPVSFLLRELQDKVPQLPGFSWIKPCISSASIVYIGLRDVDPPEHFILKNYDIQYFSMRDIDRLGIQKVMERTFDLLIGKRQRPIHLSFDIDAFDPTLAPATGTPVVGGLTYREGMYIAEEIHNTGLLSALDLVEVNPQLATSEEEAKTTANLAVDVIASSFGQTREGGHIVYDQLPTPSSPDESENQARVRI

[6] = molecular target: T3, Proteasome subunit beta (Trypanosoma cruzi) (UniProt O96673); assay: Trypanosoma cruzi proteasome chymotrypsin-like activity (TcProtChymo) assay.; note: in the data most compounds retested in dose-response had high values; type: functional; conditions: 9.37 µM
T3 sequence (whole entry): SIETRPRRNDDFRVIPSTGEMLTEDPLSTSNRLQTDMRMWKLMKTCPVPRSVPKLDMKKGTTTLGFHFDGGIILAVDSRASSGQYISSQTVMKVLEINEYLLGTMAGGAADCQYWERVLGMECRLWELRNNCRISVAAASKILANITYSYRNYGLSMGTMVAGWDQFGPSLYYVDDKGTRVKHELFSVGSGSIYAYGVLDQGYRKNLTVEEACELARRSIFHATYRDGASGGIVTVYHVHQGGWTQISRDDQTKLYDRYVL

Homo sapiens = organism: Homo sapiens; assay: To identify inhibition of the IFN signalling (Jak-Stat) pathway via expression of an eGFP reporter gene under the control of an IFN-stimulated response element (ISRE) containing MxA promoter.; type: functional; conditions: 30 µM
[7] = molecular target: T4, Tyrosyl-tRNA synthetase, putative (Trypanosoma cruzi (strain CL Brener)) (UniProt Q4DSP6); assay: Trypanosoma cruzi tyrosyl tRNA synthetase (TcYRS) _High Tyrosine SOP; type: functional; conditions: 30 µM; note: in the data most compounds retested in dose-response had high values
T4 sequence (whole entry): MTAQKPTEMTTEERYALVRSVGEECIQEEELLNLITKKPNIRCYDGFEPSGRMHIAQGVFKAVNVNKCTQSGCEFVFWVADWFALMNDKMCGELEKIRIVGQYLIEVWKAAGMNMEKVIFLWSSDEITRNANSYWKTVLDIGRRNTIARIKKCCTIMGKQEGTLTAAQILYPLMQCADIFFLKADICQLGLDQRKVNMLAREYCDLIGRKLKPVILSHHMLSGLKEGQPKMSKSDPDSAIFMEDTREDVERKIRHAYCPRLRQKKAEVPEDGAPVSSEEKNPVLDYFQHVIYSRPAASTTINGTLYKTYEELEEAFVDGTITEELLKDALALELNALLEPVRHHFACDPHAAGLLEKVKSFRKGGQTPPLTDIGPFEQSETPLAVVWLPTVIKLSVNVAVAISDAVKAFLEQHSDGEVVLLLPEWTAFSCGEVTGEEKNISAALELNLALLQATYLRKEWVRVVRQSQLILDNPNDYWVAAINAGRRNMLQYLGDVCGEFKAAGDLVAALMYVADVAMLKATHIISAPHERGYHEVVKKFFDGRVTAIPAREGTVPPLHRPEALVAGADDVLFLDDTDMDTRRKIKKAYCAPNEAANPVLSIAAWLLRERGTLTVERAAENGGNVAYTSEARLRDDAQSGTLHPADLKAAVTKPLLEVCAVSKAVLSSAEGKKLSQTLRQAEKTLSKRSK

[8] = molecular target: T4, Tyrosyl-tRNA synthetase, putative (Trypanosoma cruzi (strain CL Brener)); assay: Trypanosoma cruzi tyrosyl tRNA synthetase (TcYRS) SOP; type: functional; conditions: 30 µM
[9] = molecular target: Chromo domain-containing protein 1 (Saccharomyces cerevisiae (strain ATCC 204508 / S288c) (Baker's yeast)) (UniProt P32657); assay: ScCHD-1 Enzyme Inhibition Assay; type: functional; conditions: 30 µM; note: in the data most compounds retested in dose-response had high values
Chromo domain-containing protein 1 (Saccharomyces cerevisiae (strain ATCC 204508 / S288c) (Baker's yeast)), sequence (P32657 whole entry, the tested form may be a part): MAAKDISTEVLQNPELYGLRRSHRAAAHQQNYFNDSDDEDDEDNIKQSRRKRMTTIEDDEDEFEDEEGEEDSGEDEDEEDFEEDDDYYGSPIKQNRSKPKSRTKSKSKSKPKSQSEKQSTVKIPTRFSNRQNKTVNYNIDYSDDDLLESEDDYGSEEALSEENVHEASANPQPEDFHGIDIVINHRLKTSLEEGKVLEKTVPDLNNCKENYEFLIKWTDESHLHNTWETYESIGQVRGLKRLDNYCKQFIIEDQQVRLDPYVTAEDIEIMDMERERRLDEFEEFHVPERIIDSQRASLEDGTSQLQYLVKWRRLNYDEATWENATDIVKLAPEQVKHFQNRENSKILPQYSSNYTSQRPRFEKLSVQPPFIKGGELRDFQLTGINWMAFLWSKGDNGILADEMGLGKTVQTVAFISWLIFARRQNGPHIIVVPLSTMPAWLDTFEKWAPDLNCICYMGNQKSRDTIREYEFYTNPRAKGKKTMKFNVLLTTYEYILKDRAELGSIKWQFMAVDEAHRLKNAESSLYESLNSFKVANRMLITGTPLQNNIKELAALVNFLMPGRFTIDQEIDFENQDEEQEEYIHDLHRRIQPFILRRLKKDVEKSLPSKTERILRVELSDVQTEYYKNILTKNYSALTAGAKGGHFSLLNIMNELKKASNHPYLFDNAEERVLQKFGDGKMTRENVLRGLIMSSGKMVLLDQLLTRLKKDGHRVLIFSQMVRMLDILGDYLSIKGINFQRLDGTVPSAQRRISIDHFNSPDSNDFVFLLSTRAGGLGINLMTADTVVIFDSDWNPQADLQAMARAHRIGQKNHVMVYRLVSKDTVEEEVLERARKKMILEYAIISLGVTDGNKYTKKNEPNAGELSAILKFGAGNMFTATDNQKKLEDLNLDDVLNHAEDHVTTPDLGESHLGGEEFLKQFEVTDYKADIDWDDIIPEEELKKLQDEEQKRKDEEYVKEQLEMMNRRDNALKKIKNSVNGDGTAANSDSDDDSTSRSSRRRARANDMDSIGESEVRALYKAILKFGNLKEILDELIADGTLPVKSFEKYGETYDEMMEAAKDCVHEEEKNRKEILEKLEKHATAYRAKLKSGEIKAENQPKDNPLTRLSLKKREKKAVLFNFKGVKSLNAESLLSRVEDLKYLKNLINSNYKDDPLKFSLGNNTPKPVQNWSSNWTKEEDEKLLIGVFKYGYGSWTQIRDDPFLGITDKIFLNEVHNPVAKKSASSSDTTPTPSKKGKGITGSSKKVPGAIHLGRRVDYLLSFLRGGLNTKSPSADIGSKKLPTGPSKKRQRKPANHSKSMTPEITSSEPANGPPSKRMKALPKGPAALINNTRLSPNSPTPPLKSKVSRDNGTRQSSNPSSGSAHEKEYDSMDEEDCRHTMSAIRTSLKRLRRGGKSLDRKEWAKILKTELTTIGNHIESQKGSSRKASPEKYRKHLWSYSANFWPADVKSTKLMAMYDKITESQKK

Protein translocase subunit SecA (Escherichia coli (strain K12)), sequence (P10408 whole entry): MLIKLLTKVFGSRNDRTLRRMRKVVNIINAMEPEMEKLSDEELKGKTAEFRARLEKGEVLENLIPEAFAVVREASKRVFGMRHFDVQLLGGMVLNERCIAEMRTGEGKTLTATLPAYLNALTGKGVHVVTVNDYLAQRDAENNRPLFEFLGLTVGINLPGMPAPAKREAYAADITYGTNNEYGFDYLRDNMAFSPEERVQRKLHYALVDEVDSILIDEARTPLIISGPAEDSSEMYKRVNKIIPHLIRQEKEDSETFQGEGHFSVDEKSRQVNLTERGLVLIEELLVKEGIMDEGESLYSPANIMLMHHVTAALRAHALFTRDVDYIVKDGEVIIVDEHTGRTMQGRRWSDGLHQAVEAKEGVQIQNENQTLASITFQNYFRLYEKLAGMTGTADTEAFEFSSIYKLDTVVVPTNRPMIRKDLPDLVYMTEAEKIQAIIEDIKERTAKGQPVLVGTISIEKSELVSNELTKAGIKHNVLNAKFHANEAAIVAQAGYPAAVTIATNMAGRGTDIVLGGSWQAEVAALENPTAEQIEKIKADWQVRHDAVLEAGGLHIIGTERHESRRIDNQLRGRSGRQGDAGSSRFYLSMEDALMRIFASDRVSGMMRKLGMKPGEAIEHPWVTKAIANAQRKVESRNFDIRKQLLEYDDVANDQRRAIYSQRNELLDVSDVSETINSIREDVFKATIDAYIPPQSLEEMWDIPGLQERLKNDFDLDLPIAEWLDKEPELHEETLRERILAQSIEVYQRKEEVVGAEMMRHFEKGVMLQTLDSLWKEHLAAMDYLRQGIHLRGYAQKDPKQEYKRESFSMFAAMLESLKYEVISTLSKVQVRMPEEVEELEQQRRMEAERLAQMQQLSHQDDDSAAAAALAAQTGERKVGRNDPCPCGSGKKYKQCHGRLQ

SMILES | Percent Effect [1] [%] | Percent Effect [2] [%] | Percent Effect [3] [%] | Percent Effect [4] [%] | Percent Effect (Trypanosoma cruzi) [%] | Percent Effect [5] [%] | Percent Effect [6] [%] | Percent Effect (Homo sapiens) [%] | Percent Effect [7] [%] | Percent Effect [8] [%] | Percent Effect [9] [%]
COc1cc(N2CC[C@H](O)[C@@H]2Cc2cnn(C)c2)ncn1 | -0.518 | 10.8 | 1.19 | -5.15 | -3.62 | 8.6 | 19.2 | -8.64 | 3.24 | 10.3 | -2.09
COC(=O)c1cccc(C(=O)N2CCN(c3cccc(C)c3C)CC2)n1 | -0.0243 | 20.8 | -2.32 | 0.218 | 2.66 | 0.645 | 10.3 | 87 | 2.12 | 11.5 | -9.48
COc1ccc2c(c1)C1(CCN(Cc3ccoc3)CC1)N(C)CC2 | -1.9 | 5.2 | 2.57 | 3.45 | -0.0986 | -7.1 | 20 | -0.746 | -1.06 | 8.97 | -9.11
Cn1cc(CNc2ncnc3c2CCN(Cc2ccsc2)CC3)cn1 | -6.16 | 13.3 | -5.59 | 29.3 | 4.97 | 7.29 | 17.1 | -4.35 | 4.92 | 16.1 | -0.968
Cn1nccc1C(=O)N1CCOC(Cc2cccc(C(F)(F)F)c2)C1 (centres undefined) | -6 | 0 | 0.696 | -3.79 | -3.99 | -0.521 | 4.18 | 12.7 | 3.83 | 3.7 | 2.23
CCOCCCNC(=O)c1cn(CC)nc1C | -3.21 | 20 | -2.97 | -1.34 | 0.982 | 1.58 | 15.3 | 16.9 | 6.35 | 17.9 | -9.37
CC(=O)N(Cc1ncc(C)o1)C1CCN(CCNC2CCCCC2)C1 (centres undefined) | -1.61 | 2.7 | 2.29 | -9.81 | -9.68 | 0.744 | 13 | 18.4 | -2.15 | -3.7 | -7.63
COCc1n[nH]/c(=N/C(=O)COc2cnc(C)cc2O)s1 | -1.58 | -5.26 | 2.8 | 1.24 | -6.33 | -1.18 | 9.3 | -1.08 | 3.19 | 5.2 | -4.33
Cc1ccc(C(=O)N(C)Cc2cscn2)c(=O)[nH]1 | -6.94 | 15.8 | -3.33 | 3.04 | 2.24 | 1.18 | 4.31 | 1.38 | 4.25 | 2.6 | -6.33

— ChEMBL document CHEMBL3988442, “University of Dundee, Small-Polar-MMV Screening Library” (2021)
